The full ranking holds about 33,000 sequences; the median of “E-score (-0.5 to 0.5)” is about -0.0034, and the highest 2% start at about 0.25. This excerpt belongs to a sample that is enriched for the highest values.

In the assay the target is T1, Yap3 (UniProt P38749).
T1 sequence: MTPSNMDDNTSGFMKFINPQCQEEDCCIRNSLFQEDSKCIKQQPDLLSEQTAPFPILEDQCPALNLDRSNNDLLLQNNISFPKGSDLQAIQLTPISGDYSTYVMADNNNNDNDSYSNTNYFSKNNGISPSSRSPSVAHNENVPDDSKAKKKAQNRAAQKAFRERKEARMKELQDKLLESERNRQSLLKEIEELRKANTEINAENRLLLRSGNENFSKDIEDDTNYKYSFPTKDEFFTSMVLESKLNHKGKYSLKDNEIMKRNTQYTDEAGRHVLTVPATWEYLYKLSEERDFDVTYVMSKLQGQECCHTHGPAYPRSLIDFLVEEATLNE
The experiment in a line: PBM E-score (8-mer binding enrichment) (E-score (-0.5 to 0.5)); higher = stronger / more preferred TF binding. The following applies: protein concentration: 100 nM; construct: GST-full length. As for the experimental part:
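Universal 'all 10-mer' protein binding microarrays (Agilent AMADID 015681) probed with GST-tagged S. cerevisiae TFs (full-length or DBD) made by in vitro transcription/translation (PURExpress), about 100-200 nM. Bound TF was detected with fluorescent anti-GST. Each ungapped 8-mer (which stands for itself and its reverse complement) is scored by the PBM enrichment score (E-score), a modified Wilcoxon-Mann-Whitney statistic from -0.5 to +0.5, computed with the Universal PBM Analysis Suite. Scale: above 0.35 generally sequence-specific binding.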
For CCTTATTC, the “PBM E-score” value was 0.0232. The same measure for AAATTATT: 0.275; for AGCCAGGA: -0.0633.

On to ATGTGAAA, for which the “PBM E-score” value is 0.134. The figure for CCGTAATA is 0.201; for CATATGAA it is 0.132. The figure for GTTGGCTA is 0.12. Take AGATGATA: the “PBM E-score” value is 0.08. For the sequence TACAGAAA, the “PBM E-score” value was 0.262. The figure for GCGTTAGA is 0.0241. The same measure for GTGTGAAA: 0.133. The same measure for AAGTCATC: -0.0947. As to CTTATCTC, the “PBM E-score” value amounted to 0.0941.

As for AATCGAAC, the “PBM E-score” value was 0.107. The same measure for CTATAATA: 0.0592; for CGTCCCTA: -0.206; for GGCTGCAC: -0.206. On to CATTATGC, for which the “PBM E-score” value is 0.0641.

Regarding AAGATGAT, the “PBM E-score” value was 0.0727.

For the sequence GGACAGCA, the “PBM E-score” value was -0.0442. On to CTATAGTA, for which the “PBM E-score” value turned out to be 0.156. The same measure for GGAAAAAC: 0.3; for ATATATAA: 0.295; for ATCAATTA: 0.318.

With AAATAGAA, the “PBM E-score” value was 0.0373. The figure for ATGGATAG is 0.0546; for AAGAAATT it is 0.199; for ACAATATA it is 0.302. The figure for ACTTTATC is 0.169.

On to CGAATTTA, for which the “PBM E-score” value is 0.136.

For CACGGATA, the “PBM E-score” value stood at 0.291. Take CCTTCATC: the “PBM E-score” value is -0.195. As to GAGGGGCC, the “PBM E-score” value came out at -0.323. The same measure for CAAGGGTC: -0.0382; for GTAAGCAA: 0.27; for CGTAATAC: 0.318. Turning to AATATTCC, the “PBM E-score” value is 0.281. The figure for ACAAGGAT is 0.113; for AGACATAA it is 0.136. The figure for CGATCGTA is 0.126. In the case of CGCCATCC, the “PBM E-score” value is -0.247. The figure for AAGATAAG is 0.0204. The same measure for TATCATGA: 0.0822; for CCAGATAG: -0.0894; for AAAAATAA: 0.25. CATTACTA: the “PBM E-score” value turned out to be 0.292.

Consider CAATACAA, for which the “PBM E-score” value was 0.187. The figure for AGATAGGC is -0.0411; for AAATTATG it is 0.208; for CCAACTCC it is 0.117. Turning to CATTACTC, the “PBM E-score” value was 0.221. AGAGGAAG: the “PBM E-score” value is -0.0758. Regarding AAGGTGCG, the “PBM E-score” value was found to be -0.131. The same measure for TCGATCCA: -0.0884.

As for CAAGGTAG, the “PBM E-score” value is -0.142. The figure for AGTAATCA is 0.117; for AACTAGGT it is 0.154. Consider ATGTACAA, for which the “PBM E-score” value is 0.0885. Consider AACTAGAT, for which the “PBM E-score” value was 0.0716.

With CAAGTGTG, the “PBM E-score” value is 0.0428. The figure for CATATAAG is 0.113; for AATTTATA it is 0.294. The figure for ATTAGATC is 0.0781. The same measure for AGGGAGTC: -0.235; for CGGATGAG: -0.0331; for AAGAGCAC: -0.0358.

As to AGGTATGG, the “PBM E-score” value amounted to -0.0324. The same measure for CCTTATTA: 0.33; for AATAAATA: 0.315; for AATTATGT: 0.164.

For the sequence AGATTCGC, the “PBM E-score” value is -0.0247. The figure for ACGAAAAT is 0.257; for ATACATAG it is 0.112; for CCAAATAC it is -0.144.

Regarding CATATCAA, the “PBM E-score” value came to 0.275. Turning to GAGCGTCC, the “PBM E-score” value amounted to -0.223. The figure for CGCACTTA is -0.0802; for GTACTAAA it is 0.21; for AATCAGGA it is 0.0679.

As to GTGACTGA, the “PBM E-score” value is 0.167. The same measure for TAAAGATA: 0.254.

For the sequence CTAATTAC, the “PBM E-score” value turned out to be 0.253.

Regarding AGAATAAG, the “PBM E-score” value was 0.11. The figure for GGATAATA is 0.0461. GTCGCGAA: the “PBM E-score” value was found to be -0.0136.

Regarding ATCGGGCG, the “PBM E-score” value was -0.21. On to ATTAGGTC, for which the “PBM E-score” value came out at 0.286. As to AAATGCCG, the “PBM E-score” value amounted to 0.113. The same measure for CCCAAAGG: -0.2; for ACGAAGAA: 0.282; for GAATATAA: 0.195. AATAATGT: the “PBM E-score” value is 0.233. As for CGCATATA, the “PBM E-score” value was 0.00761. Regarding ATTAGATA, the “PBM E-score” value came out at 0.178.

These data come from the supplement of paper PMC3334620.
